Here are results for 63 compounds from PubChem BioAssay AID565 (University of Pittsburgh Molecular Library Screening Center, 2006).

The structures appear in SMILES notation. The whole screen tested about 65,000 compounds, of which about 1,200 (1.8%) were called active. No stated cut-off is given here; in the data, active means inhibition above about 50%; inactive means the rest. The sample as a whole holds a higher share of actives than the screen did.

The assay addresses Gag-Pol polyprotein (Human immunodeficiency virus type 1 group M subtype B (isolate HXB2)) (UniProt P04585). The assay can be described thus: HIV-1 RT RNase H inhibitors, primary screen, biochemical, fluorescence (AID 565). Conditions: RT-RNase H RNA/DNA duplex cleavage, at 10 µM, active compounds read high.
As a reminder, the inhibition is the change of the read-out against control, counted positive when it falls. `O=C1c2ccncc2C(=O)N1C1CCCCC1`: the inhibition is -26.2% (inactive).

For `COc1cc2c(cc1NC(=O)CN1CCN(S(=O)(=O)c3ccc(F)cc3)CC1)oc1ccccc12`, the inhibition is 56.4% (active).

Consider `COc1ccc(Cc2nnc(NS(=O)(=O)Cc3ccccc3)s2)cc1`, for which the inhibition was 1.94% (inactive).

As to `CCc1ccccc1NC(=O)CSc1nnc([C@@H](NC(=O)OC(C)(C)C)C(C)C)o1`, the inhibition is -2.47% (inactive).

In the case of `CCOC(=O)Cn1c(CN(Cc2ccccc2)Cc2ccccc2)nc2c1c(=O)[nH]c(=O)n2C`, the inhibition is -4.21% (inactive).

In the case of `OC1CN=C2Sc3ccccc3N2C1` (stereo not drawn), the inhibition is -8.76% (inactive).

With `CC(=O)Oc1cccc(N2C(=O)CC(Nc3ccc(N4CCOCC4)cc3)C2=O)c1` (stereo not drawn), the inhibition was 2.32% (inactive).

For `C[C@H](NC(=O)OC(C)(C)C)c1nnc(SCC(N)=O)o1`, the inhibition is -8.59% (inactive).

As to `COC(=O)c1cccc(NC(=O)CSc2nc(C)cc(=O)[nH]2)c1`, the inhibition was -4.06% (inactive).

As for `COc1ccc(OC)c2sc(NC(=O)C3COc4ccccc4O3)nc12` (stereo not drawn), the inhibition is 1.92% (inactive).

With `CCSc1nc(=S)n(CC)c(C)c1C(C)=O`, the inhibition was -6.33% (inactive).

For `CCOC(=O)c1sc(=S)n(-c2cccc(OC)c2)c1N`, the inhibition is 65.1% (active).

Take `CCN(CC)CCCN1C(=O)C(=O)/C(=C(/O)c2c(C)nc3ccccn23)C1c1ccc(C)o1` (stereo not drawn): the inhibition is -7.5% (inactive).

As for `c1ccc2c(c1)OCC(CNc1ncnc3nc[nH]c13)O2` (stereo not drawn), the inhibition was -8.18% (inactive).

For the compound `C/C(=N\O)C1(C)N(O)C(C)(C)C(c2ccc(Br)cc2)=[N+]1[O-]` (stereo not drawn), the inhibition is -4.23% (inactive).

Take `CSCCC1NC2(C(=O)Nc3ccc(Cl)cc32)[C@@H]2C(=O)N(C3CCCC3)C(=O)[C@H]12` (stereo partly drawn): the inhibition is 2.23% (inactive).

Turning to `COC(=O)Nc1ccc(S(=O)(=O)N(C)CC(F)(F)C(F)F)cc1`, the inhibition was -4.49% (inactive).

With `N#Cc1c(NC(=O)CCCN2C(=O)c3ccccc3C2=O)oc(-c2ccccc2)c1-c1ccccc1`, the inhibition was 19% (inactive).

Consider `CC(C)CCNC(=O)C1CCCN(S(=O)(=O)c2ccc(F)cc2)C1` (stereo not drawn), for which the inhibition is -4.63% (inactive).

Turning to `c1ccc(CSc2nnc(-c3ccco3)c(-c3ccco3)n2)cc1`, the inhibition is 97% (active).

On to `O=C(O)CCC(=O)N(Cc1cccs1)Cc1cccs1`, for which the inhibition was 4.03% (inactive).

Consider `CCCCc1nc2ccccc2c(=O)n1NC(=O)c1c(O)c2cccc3c2n(c1=O)CC3`, for which the inhibition was 4.26% (inactive).

As to `Cc1ccc(-n2c(N)c(C(=O)N3CCOCC3)sc2=S)c(C)c1`, the inhibition was 79.7% (active).

For the compound `COc1ccc(CN2C(=O)CN=C2Nc2ccc(C)cc2C)cc1`, the inhibition is -7.04% (inactive).

As for `Cc1ccc(-n2nc(-c3ccco3)cc2C(=O)NCc2cccnc2)cc1`, the inhibition was 61.9% (active).

As for `Cc1cc(C)n(C(=O)c2ccc(S(=O)(=O)N3CCCC3)cc2)n1`, the inhibition was -7.85% (inactive).

Turning to `c1cnn(-c2cc(N3CCOCC3)ncn2)c1`, the inhibition was -2.75% (inactive).

Consider `CCC(=O)Nc1cccc(NC(=O)CSc2nnc(-c3ccc(NS(C)(=O)=O)cc3)n2C)c1`, for which the inhibition was -1.65% (inactive).

For the compound `CCOc1cc(C(=S)N2CCOCC2)ccc1O`, the inhibition was 91.2% (active).

In the case of `COc1ccc(N2CCN(CCNC(=O)CCN3C(=O)COc4ccccc43)CC2)cc1`, the inhibition is 7.09% (inactive).

As to `CNC(=O)CN1C(=O)c2ccccc2S1(=O)=O`, the inhibition is 4.74% (inactive).

On to `Fc1ccc(-c2nnc3sc(-c4ccc5c(c4)OCO5)nn23)cc1`, for which the inhibition is 66.3% (active).

As for `Cc1ccccc1OCC(=O)Nc1ccc(N2CCN(C(=O)C(C)C)CC2)c(Cl)c1`, the inhibition was -29% (inactive).

Regarding `CCC(=O)NC(=Nc1nc2ccccc2s1)NC(=O)CC`, the inhibition is -21.2% (inactive).

Take `CC(C)(C)c1ccc(C(=O)CSc2ncn[nH]2)cc1`: the inhibition was 82.3% (active).

On to `CCCNS(=O)(=O)c1ccc2c(c1)CCCN2C(C)=O`, for which the inhibition was -15.5% (inactive).

Regarding `Cc1cc(C)nc(NC2=NCC(=O)N2c2ccc(Cl)cc2)n1`, the inhibition was 4.35% (inactive).

Consider `CC(Oc1ccc(Cl)cc1)C(=O)Nc1ncccn1` (stereo not drawn), for which the inhibition was -1.55% (inactive).

In the case of `COC(=O)c1ccc2c(=O)n(CC3CCCO3)c(=S)[nH]c2c1` (stereo not drawn), the inhibition is 0.2% (inactive).

Take `CCOC(=O)CSC1=C(C#N)C(c2ccco2)C(C(=O)OCc2ccccc2)=C(C)N1` (stereo not drawn): the inhibition is -11.6% (inactive).

For `O=C(OCc1nnc(-c2ccccc2)o1)c1ccc2c(c1)C(=O)N(CCc1ccccc1)C2=O`, the inhibition is 16.2% (inactive).

For `CCOc1cc(-c2noc(CCC(=O)N3CCOCC3)n2)ccc1OC`, the inhibition is -9.69% (inactive).

Take `COC(=O)N(c1ccc(OC)cc1)P1(=S)OCCC(C)O1` (stereo not drawn): the inhibition was 94.7% (active).

Regarding `CCCC(=O)N1CCc2[nH]c3ccccc3c2C1`, the inhibition is 51.2% (active).

As for `CCOC(=O)c1c(NC(=O)c2ccc(Br)o2)sc2c1CCCC2`, the inhibition is -13% (inactive).

In the case of `c1ccc(-n2ncc3c2ncn2c(C4CCCCC4)nnc32)cc1`, the inhibition was -1.63% (inactive).

`COC(=O)C(C)Sc1nc2c(c(=O)n(C)c(=O)n2C)n1Cc1cccc(C)c1` (stereo not drawn): the inhibition is 8.94% (inactive).

On to `CCS(=O)(=O)N1CCCC(C(=O)NCc2ccc(C)cc2)C1` (stereo not drawn), for which the inhibition is -25.4% (inactive).

For `c1ccc2cc(OCCN3CCCC3)ccc2c1`, the inhibition was -14.7% (inactive).

For `Clc1ccc(Cc2nn3c(-c4ccncc4)nnc3s2)cc1`, the inhibition is 53.8% (active).

For `Cc1cccc(NC(=O)COc2ccc(Br)cc2C)n1`, the inhibition was -9.39% (inactive).

As to `Cc1cc(C)nc(SCc2nnc(SCC(=O)Nc3ncc(C)s3)n2Cc2ccco2)n1`, the inhibition was -40.5% (inactive).

As to `CN(C)Cc1c(O)ccc2occ(C(O)c3ccccc3)c12` (stereo not drawn), the inhibition was 2.07% (inactive).

Consider `CSc1ccc(-c2c(C#N)c(N)nc3c2c(C)nn3-c2ccccc2)cc1`, for which the inhibition is -4.17% (inactive).

Turning to `CCOC(=O)CSc1nnc(-c2ccncc2)o1`, the inhibition is -9.52% (inactive).

Consider `NC(=O)CSC1=Nc2ccccc2C2=NC(CCC(=O)NCc3ccc(F)cc3)C(=O)N12` (stereo not drawn), for which the inhibition is -6.32% (inactive).

Consider `Cc1ccc2[nH]c3c(c2c1)CN(C(=O)CN1CCN(c2ccccc2)CC1)CC3`, for which the inhibition was -8.5% (inactive).

Take `CSCCC(Nc1nc2ccccc2s1)C(=O)O` (stereo not drawn): the inhibition is -3.78% (inactive).

`COc1ccc(C(=O)Nc2c(N)nc(SCC(=O)N3CCC(C)CC3)[nH]c2=O)cc1OC`: the inhibition is -4.95% (inactive).

For the compound `COc1ccc(OC)c(NC(=O)Cn2c(=O)oc3ccccc32)c1`, the inhibition was -1.94% (inactive).

Consider `O=C(NCc1ccccn1)c1cc2ccccc2oc1=O`, for which the inhibition is -3.63% (inactive).

As for `CCN(CC)CCCNC(=O)c1cc(-c2cccc(Cl)c2)on1`, the inhibition is -16% (inactive).

With `Cc1ccnc(N2CCCC(C(=O)Nc3cc(F)ccc3C)C2)n1` (stereo not drawn), the inhibition was 58.3% (active).
